The values that follow come from PubChem BioAssay (NCI).

Some test systems named below: DU-145 prostate; K-562 leukemia; MALME-3M melanoma; MDA-MB-231 breast; RXF 393 renal; SF-268 CNS; SF-295 CNS; SF-539 CNS; UACC-257 melanoma; M14 melanoma; HCT-15 colon; HT29 colon; SNB-75 CNS; SNB-19 CNS; U251 CNS; PC-3 prostate; SK-MEL-5 melanoma; UACC-62 melanoma; SK-MEL-28 melanoma; LOX IMVI melanoma.
Test in all cases: NCI-60 one-dose screen, 48 h (100 = growth as untreated, 0 = no growth, -100 = all killed)
What all share (conditions): 10 µM unless noted

SMILES strings stand for the structures. Compounds without any hit were thinned out: in the full panel of roughly 83,000, 20% have a hit.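 Growth was measured after 48 h exposure to one concentration of compound in 96-well plates. Values under 10 count as active.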 Unmarked numbers belong to inactive results. Activity calls are given as the source filed them.

On to `COc1cc(-c2nc3cc(Cl)c(Cl)cc3[nH]2)ccc1OCC(=O)N=Nc1c(O)[nH]c2ccc(Cl)cc12`, for which the growth was 6.51% (active) in the assay on DU-145 prostate; -11.7% (active) in the assay on K-562 leukemia; -16.4% (active) in the assay on MALME-3M melanoma; -43.8% (active) with MDA-MB-231 breast; -6.73% (active) in the assay with RXF 393 renal; -24.5% (active) in the assay on SF-268 CNS. The growth in the assay on SF-295 CNS was -18% (active); in the assay with SF-539 CNS, -36% (active); with UACC-257 melanoma, 7.43% (active); in the assay on M14 melanoma, -35.8% (active); in the assay on HCT-15 colon, 58.4%; in the assay on HT29 colon, 9.24% (active). The growth in the assay on SNB-75 CNS was 6.76% (active); in the assay with SNB-19 CNS it was 9.74% (active); in the assay with U251 CNS, -89.4% (active); in the assay on PC-3 prostate, 0.522% (active); with SK-MEL-5 melanoma it was -62.9% (active); in the assay on UACC-62 melanoma it was -11.7% (active). Besides, the growth with SK-MEL-28 melanoma is -2.83% (active).

As to `COc1ccccc1N(C(C)=O)C1=C(Cl)C(=O)c2ccccc2C1=O`, the growth with DU-145 prostate was 38.1%; with K-562 leukemia it was -13.2% (active); in the assay with MALME-3M melanoma, 43.3%; with MDA-MB-231 breast, 10.5%; with RXF 393 renal, -29.1% (active); with SF-268 CNS, 30.1%. Also, the growth in the assay with SF-295 CNS was -36% (active); with SF-539 CNS it was -30.9% (active); in the assay with UACC-257 melanoma, -7.02% (active); in the assay on M14 melanoma, 11.7%; with HCT-15 colon, 4.27% (active); with HT29 colon, 6.98% (active). In addition, the growth in the assay on SNB-75 CNS is 24.8%; in the assay on SNB-19 CNS it was 34%; with U251 CNS, 8.36% (active); in the assay with PC-3 prostate it was 3.3% (active); in the assay on SK-MEL-5 melanoma, -69.9% (active); with UACC-62 melanoma, -35.3% (active). Further, the growth in the assay with SK-MEL-28 melanoma was 21.2%.

Regarding `CC1=C(C(=O)Nc2nc(-c3ccc(Cl)cc3)cs2)[C@H](c2ccc(O)cc2)NC(=O)N1`, the growth in the assay with DU-145 prostate was 98%; with K-562 leukemia, 96.8%; in the assay with MALME-3M melanoma it was 99.6%; in the assay with MDA-MB-231 breast, 90.2%; in the assay on RXF 393 renal, 104%; in the assay with SF-268 CNS, 87.1%. Moreover, the growth in the assay on SF-295 CNS was 95.7%; with SF-539 CNS it was 99.3%; in the assay on UACC-257 melanoma, 105%; in the assay on M14 melanoma, 98.1%; in the assay on HCT-15 colon it was 102%; with HT29 colon it was 100%. The growth is 74.3% in the assay on SNB-75 CNS; 107% with SNB-19 CNS; 93.4% with U251 CNS; 84.4% in the assay with PC-3 prostate; 99.8% in the assay with SK-MEL-5 melanoma; 95.1% in the assay with LOX IMVI melanoma. The growth in the assay with SK-MEL-28 melanoma was 115%.

For the molecule `CC1(C)CC[C@]2(C(=O)N[C@H](CO)Cc3ccccc3)CC[C@]3(C)C(=CC[C@@H]4[C@@]5(C)CCCNC(C)(C)[C@@H]5CC[C@]43C)[C@@H]2C1`, the growth in the assay on DU-145 prostate is 93.7%; in the assay on K-562 leukemia it was 1.94% (active); in the assay on MALME-3M melanoma, 106%; in the assay with MDA-MB-231 breast, 70.1%; in the assay on RXF 393 renal, 78.4%; with SF-268 CNS, 85.7%. Also, the growth with SF-295 CNS is 102%; with SF-539 CNS, 90.4%; with UACC-257 melanoma, 106%; in the assay on M14 melanoma, 71.4%; with HCT-15 colon, 60.5%; in the assay on HT29 colon it was 10.6%. Moreover, the growth in the assay with SNB-75 CNS is 87.1%; in the assay with SNB-19 CNS it was 84.8%; in the assay on U251 CNS, 68.9%; in the assay with PC-3 prostate, 25.7%; with SK-MEL-5 melanoma it was 90.7%; in the assay on UACC-62 melanoma, 78.5%. Besides, the growth with LOX IMVI melanoma was 69.6%; in the assay with SK-MEL-28 melanoma, 106%.

On to `CSC(SC)=C(C#N)c1nc2ccccc2s1`, for which the growth in the assay with DU-145 prostate is 87.2%; in the assay on K-562 leukemia it was 47.4%; in the assay with MALME-3M melanoma, 67.9%; in the assay on MDA-MB-231 breast, 52.9%; in the assay with RXF 393 renal, 95.8%; in the assay on SF-268 CNS, 55.1%. Further, the growth in the assay with SF-295 CNS is 88.2%; in the assay on SF-539 CNS it was 60.2%; with UACC-257 melanoma, 54%; in the assay with M14 melanoma, 48.1%; in the assay on HCT-15 colon, 61.8%; in the assay with HT29 colon it was 97.2%. The growth was 74.3% in the assay with SNB-75 CNS; 66.9% in the assay with SNB-19 CNS; 76.5% in the assay with U251 CNS; 30% in the assay with PC-3 prostate; 27.9% with SK-MEL-5 melanoma; 9.44% (active) in the assay on UACC-62 melanoma. For the same molecule, in the assay on SK-MEL-28 melanoma, the growth was 38.8%.

As for `Nc1[nH]c(=S)nc2oc(-c3ccccc3)c(-c3ccccc3)c12`, the growth is 106% in the assay on DU-145 prostate; 95.2% with K-562 leukemia; 108% in the assay with MALME-3M melanoma; 103% with MDA-MB-231 breast; 93% in the assay with RXF 393 renal; 95.9% in the assay with SF-268 CNS. Also, the growth in the assay on SF-295 CNS was 96.1%; with SF-539 CNS, 98.6%; in the assay on UACC-257 melanoma, 102%; in the assay on M14 melanoma it was 106%; with HCT-15 colon, 97.3%; with HT29 colon, 101%. Also, the growth was 90.3% with SNB-75 CNS; 98% in the assay on SNB-19 CNS; 103% in the assay with U251 CNS; 97.4% in the assay on PC-3 prostate; 102% with SK-MEL-5 melanoma; 91.5% in the assay with UACC-62 melanoma. Further, in the assay with SK-MEL-28 melanoma, the growth is 101%.

On to `CCOC(=O)c1c(C)nc2c(c1N)/C(=C/c1ccc(OC)cc1)C(=O)N2Cc1ccccc1`, for which the growth is 60.7% in the assay with DU-145 prostate; 46.5% in the assay with K-562 leukemia; 64.5% with MALME-3M melanoma; 57.8% with MDA-MB-231 breast; 71.4% with RXF 393 renal; 62.3% in the assay with SF-268 CNS. Also, the growth in the assay with SF-295 CNS is 68.7%; in the assay with SF-539 CNS it was 87.5%; in the assay on UACC-257 melanoma, 49.6%; in the assay with M14 melanoma it was 71.3%; in the assay on HCT-15 colon it was 41%; in the assay on HT29 colon, 34%. In addition, the growth with SNB-75 CNS is 73.3%; in the assay with SNB-19 CNS, 77.7%; in the assay with U251 CNS, 50.7%; in the assay with PC-3 prostate, 58.4%; in the assay with SK-MEL-5 melanoma, 61.8%; with UACC-62 melanoma, 48.8%. Moreover, the growth with SK-MEL-28 melanoma is 78.5%.
